# From PubChem BioAssay (NCATS)
# Values joined by “and” are separate entries in the source; they are usually repeats but may differ in a detail not shown here. Equal values may be shown once. Results filed as inconclusive are left out. A call without a number means that no potency is given here. Active and inactive are the calls of the source. Calls follow the shape of the dose curve; as a rule, active = well fitted curve in the direction sought with a large enough effect; inconclusive = small, poorly fitted or top-dose-only effect, or another doubt; inactive = no such curve, though single readings can be large; an effect the other way counts as inactive or inconclusive.
# Tested on: Zika virus NS2B-NS3 protease
# Experiment: Primary screen GU AMC qHTS for Zika virus inhibitors (AID 1347154); also: nearly all actives have a fitted effect of over 70% in size
# Details: Zika NS2B-NS3 unlinked protease, AMC fluorogenic substrate; series mostly up to 54.1 µM
# How it was run: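 Unlinked Zika NS2B hydrophilic domain/NS3 protease domain noncovalent complex (25 nM final) in 10 mM Tris-HCl pH 8.0, 0.01% Tween 20, with AMC peptide substrate. Fluorescence (ex 340, em 450 nm) change over 15 min, room temperature; percent inhibition fitted to 4-parameter Hill equation.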
row,Structure (SMILES),Potency
1,N[C@@H]1CONC1=O,inactive
2,Clc1cccc(Cl)c1NC1=NCCN1,inactive
3,CC(C)C[C@H](NC(=O)[C@@H](O)[C@H](N)Cc1ccccc1)C(=O)O,inactive
4,Cc1oncc1C(=O)Nc1ccc(C(F)(F)F)cc1,inactive
5,Cn1cnc([N+](=O)[O-])c1Sc1ncnc2nc[nH]c12,inactive
6,Cc1ccccc1C(OCCN(C)C)c1ccccc1 (stereo unspecified),inactive
7,CNC[C@H](O)c1cccc(O)c1,inactive
8,CC(C)(C)NCC(O)c1ccc(O)c(CO)c1 (stereo unspecified),inactive
9,C[C@]12CCC(=O)C=C1CC[C@@H]1[C@@H]2[C@@H](O)C[C@@]2(C)[C@H]1CC[C@]2(O)C(=O)CO,inactive
10,NC(=O)c1cnccn1,inactive
11,Nc1nc2c(ncn2COCCO)c(=O)[nH]1,inactive
12,Cc1cccc(-c2[nH]c(C(C)(C)C)nc2-c2ccc3nccnc3c2)n1,inactive
13,NS(=O)(=O)c1cc2c(cc1Cl)NC=NS2(=O)=O,inactive
14,Nc1nc2ccc(OC(F)(F)F)cc2s1,inactive
15,CCOC(=O)C1=C[C@]2(CC)CCCN3CCc4c(n1c1ccccc41)[C@@H]32,inactive
16,O=C1CCc2cc(OCCCCc3nnnn3C3CCCCC3)ccc2N1,inactive
17,CC(C[N+](C)(C)C)OC(N)=O (stereo unspecified),inactive
18,OC(CCN1CCCCC1)(c1ccccc1)C1CC2C=CC1C2 (stereo unspecified),inactive
19,O=NN(CCCl)C(=O)NCCCl,inactive
20,O=C(Nc1nc2ccccc2n1CCN1CCOCC1)c1cccc([N+](=O)[O-])c1,inactive

# Tested on: not listed separately
# Experiment: Confirmatory screen GU Rhodamine qHTS for Zika virus inhibitors qHTS (AID 1347157); also: potency is read from the fitted curve at half-maximal effect; nearly all actives have a fitted effect of over 70% in size
# Details: purified enzyme assay, Rhodamine110 substrate fluorescence, 15 min; series mostly up to 114 µM
# How it was run: (§1)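 Percent inhibition derives from the 15-min fluorescence change (ex 480, em 540 nm), normalized to no-enzyme and no-inhibitor wells. Reactions contained 25 nM NS2B-NS3 complex and 1.5 microM substrate in 10 mM Tris-HCl pH 8.0.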
row,Structure (SMILES),Potency
1,Cc1cc(SCc2sc(-c3ccc(C(F)(F)F)cc3)nc2C)ccc1OCC(=O)O,2480 nM (active)
2,CC(C)(Sc1ccc(CCN(CCCCC2CCCCC2)C(=O)NC2CCCCC2)cc1)C(=O)O,1970 nM (active)
3,Cc1cc2c(C(C)C)c(O)c(O)c(C=O)c2c(O)c1-c1c(C)cc2c(C(C)C)c(O)c(O)c(C=O)c2c1O,2510 nM (active)

# Tested on: Zika virus NS2B-NS3 protease (unlinked complex)
# Experiment: Primary screen GU Rhodamine qHTS for Zika virus inhibitors: Unlinked NS2B-NS3 protease assay (AID 1347159); also: nearly all actives have a fitted effect of over 60% in size; also: potency is read from the fitted curve at half-maximal effect
# Details: Recombinant ZIKV NS2B-NS3 protease, Rhodamine110 substrate fluorescence; series mostly up to 107 µM
# How it was run: as §1
row,Structure (SMILES),Potency
1,COc1cccc2cc(-c3nc(C4CCC(C(=O)O)CC4)n4ncnc(N)c34)[nH]c12 (stereo unspecified),inactive
2,Cc1cc(SCc2sc(-c3ccc(C(F)(F)F)cc3)nc2C)ccc1OCC(=O)O,3550 nM (active)
3,COc1c(Cl)cc2c([nH]c3cnccc32)c1NC(=O)c1cccnc1C,inactive

# Tested on: Zika virus NS2B-NS3 protease (linked construct)
# Experiment: Primary screen NINDS Rhodamine qHTS for Zika virus inhibitors (AID 1347160); also: nearly all actives have a fitted effect of over 55% in size; also: potency is read from the fitted curve at half-maximal effect
# Details: purified NS2B-NS3 protease, Rhodamine110 substrate fluorescence; series mostly up to 57.1 µM
# How it was run: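 In 10 mM Tris-HCl pH 8.0 containing 0.01% Tween 20, linked NS2B-NS3 protease (25 nM final) is exposed to test compounds for 15 min. Cleavage of 1.5 microM Rhodamine110 substrate is tracked by fluorescence over 15 min.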
row,Structure (SMILES),Potency
1,Cn1cc(-c2ccc3nnc(C(F)(F)c4ccc5ncccc5c4)n3n2)cn1,inactive
2,COc1cccc2cc(-c3nc(C4CCC(C(=O)O)CC4)n4ncnc(N)c34)[nH]c12 (stereo unspecified),inactive
3,S=C(NCc1ccc2c(c1)OCO2)N1CCN(c2ncnc3c2oc2ccccc23)CC1,inactive
4,CCOc1cc(C(=O)Nc2ccc(Cl)c(-c3nc4ccccc4[nH]3)c2)cc(OCC)c1OCC,inactive
5,COc1c(Cl)cc2c([nH]c3cnccc32)c1NC(=O)c1cccnc1C,inactive
6,CC(C)(Sc1ccc(CCN(CCCCC2CCCCC2)C(=O)NC2CCCCC2)cc1)C(=O)O,3980 nM (active)
7,COc1cc(Oc2ccnc3cc(OC)c(OC)cc23)ccc1NC(=O)NC(C)c1nccs1 (stereo unspecified),inactive
8,CS(=O)(=O)c1ccc(C(=O)Nc2ccc(Cl)c(-c3ccccn3)c2)c(Cl)c1,inactive
9,CC[C@H](Nc1ncnc2nc[nH]c12)c1nc2cccc(F)c2c(=O)n1-c1ccccc1,inactive

# Tested on: not listed separately
# Experiment: Confirmatory screen NINDS Rhodamine qHTS for Zika virus inhibitors (AID 1347161); also: nearly all actives have a fitted effect of over 60% in size; also: potency is read from the fitted curve at half-maximal effect
# Details: purified enzyme assay, Rhodamine110 substrate fluorescence, 15 min; series mostly up to 114 µM
# How it was run: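 Kinetic fluorescence (Ex 480 nm, Em 540 nm) over 15 min with 1.5 microM Rhodamine110 peptide and 25 nM linked protease.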
row,Structure (SMILES),Potency
1,COCC(=O)NCC=Cc1ccc2ncnc(Nc3ccc(Oc4ccc(C)nc4)c(C)c3)c2c1,inactive
2,Cc1cc(SCc2sc(-c3ccc(C(F)(F)F)cc3)nc2C)ccc1OCC(=O)O,2.78 µM (active) and 3.12 µM (active)
3,Cc1cc2c(C(C)C)c(O)c(O)c(C=O)c2c(O)c1-c1c(C)cc2c(C(C)C)c(O)c(O)c(C=O)c2c1O,2 µM (active)

# Tested on: Zika virus NS2B-NS3 protease (linked)
# Experiment: 384 well plate NINDS AMC confirmatory qHTS for Zika virus inhibitors (AID 1347163); also: potency is read from the fitted curve at half-maximal effect; nearly all actives have a fitted effect of over 50% in size
# Details: Recombinant NS2B-NS3 protease, Ac-VKTGKR-AMC fluorescence; series mostly up to 100 µM
# How it was run: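 Linked protease 5/30/60 nM final; cpds up to 1 mM final, ~15 min preinc. Substrate Ac-VKTGKR-AMC 30 microM final. RT, dark, 25 min; FI ex 355/em 460; normalized to no-enzyme/no-inhibitor ctrls.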
row,Structure (SMILES),Potency
1,Cc1cc(SCc2sc(-c3ccc(C(F)(F)F)cc3)nc2C)ccc1OCC(=O)O,2820 nM (active)
2,CC(C)(Sc1ccc(CCN(CCCCC2CCCCC2)C(=O)NC2CCCCC2)cc1)C(=O)O,3160 nM (active)
3,Cc1cc2c(C(C)C)c(O)c(O)c(C=O)c2c(O)c1-c1c(C)cc2c(C(C)C)c(O)c(O)c(C=O)c2c1O,35500 nM (active)

# Tested on: Zika virus NS2B-NS3 protease (linked construct)
# Experiment: 384 well plate NINDS Rhodamine confirmatory qHTS for Zika virus inhibitors (AID 1347164);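 also: fluorescence from protease cleavage of Ac-LKRR-rhodamine 110 substrate; nearly all actives have a fitted effect of over 65% in size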; also: potency is read from the fitted curve at half-maximal effect
# Details: rhodamine-110 peptide substrate fluorescence; series mostly up to 100 µM
# How it was run: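 Enzyme (final 5/30/60 nM) + cpd (DMSO), ~15 min; add Ac-LKRR-Rd 10 microM final; 25 min RT, dark; FI ex 485/em 538; normalized to no-enzyme, no-inhibitor ctrls; aprotinin intraplate ctrl.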
row,Structure (SMILES),Potency
1,Cc1cc(SCc2sc(-c3ccc(C(F)(F)F)cc3)nc2C)ccc1OCC(=O)O,2820 nM (active)
2,CC(C)(Sc1ccc(CCN(CCCCC2CCCCC2)C(=O)NC2CCCCC2)cc1)C(=O)O,inactive
3,Cc1cc2c(C(C)C)c(O)c(O)c(C=O)c2c(O)c1-c1c(C)cc2c(C(C)C)c(O)c(O)c(C=O)c2c1O,inactive

# Molecular target: Lysine-specific demethylase 5B (Homo sapiens) (UniProt Q9UGL1)
# Experiment: Optimization screen for KDM5B Histone Demethylases FDH coupled qHTS against the LOPAC library (AID 1347166)
# Details: KDM5B demethylation, FDH-coupled NADH fluorescence (FDH is formaldehyde dehydrogenase); series mostly up to 57.5 µM
# How it was run: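 KDM5BDeltaAP (200nM final) preincubated 10 min with compound, then 12.5uM H3K4Me3, 25uM a-ketoglutarate, ascorbate, Fe(II), NAD+ and FDH added; 50mM HEPES pH 7.5, 0.01% Tween-20. NADH fluorescence (340/450 nm) change over 30 min, room temperature.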
# Chain of Lysine-specific demethylase 5B (Homo sapiens) (Q9UGL1 whole entry, looked up): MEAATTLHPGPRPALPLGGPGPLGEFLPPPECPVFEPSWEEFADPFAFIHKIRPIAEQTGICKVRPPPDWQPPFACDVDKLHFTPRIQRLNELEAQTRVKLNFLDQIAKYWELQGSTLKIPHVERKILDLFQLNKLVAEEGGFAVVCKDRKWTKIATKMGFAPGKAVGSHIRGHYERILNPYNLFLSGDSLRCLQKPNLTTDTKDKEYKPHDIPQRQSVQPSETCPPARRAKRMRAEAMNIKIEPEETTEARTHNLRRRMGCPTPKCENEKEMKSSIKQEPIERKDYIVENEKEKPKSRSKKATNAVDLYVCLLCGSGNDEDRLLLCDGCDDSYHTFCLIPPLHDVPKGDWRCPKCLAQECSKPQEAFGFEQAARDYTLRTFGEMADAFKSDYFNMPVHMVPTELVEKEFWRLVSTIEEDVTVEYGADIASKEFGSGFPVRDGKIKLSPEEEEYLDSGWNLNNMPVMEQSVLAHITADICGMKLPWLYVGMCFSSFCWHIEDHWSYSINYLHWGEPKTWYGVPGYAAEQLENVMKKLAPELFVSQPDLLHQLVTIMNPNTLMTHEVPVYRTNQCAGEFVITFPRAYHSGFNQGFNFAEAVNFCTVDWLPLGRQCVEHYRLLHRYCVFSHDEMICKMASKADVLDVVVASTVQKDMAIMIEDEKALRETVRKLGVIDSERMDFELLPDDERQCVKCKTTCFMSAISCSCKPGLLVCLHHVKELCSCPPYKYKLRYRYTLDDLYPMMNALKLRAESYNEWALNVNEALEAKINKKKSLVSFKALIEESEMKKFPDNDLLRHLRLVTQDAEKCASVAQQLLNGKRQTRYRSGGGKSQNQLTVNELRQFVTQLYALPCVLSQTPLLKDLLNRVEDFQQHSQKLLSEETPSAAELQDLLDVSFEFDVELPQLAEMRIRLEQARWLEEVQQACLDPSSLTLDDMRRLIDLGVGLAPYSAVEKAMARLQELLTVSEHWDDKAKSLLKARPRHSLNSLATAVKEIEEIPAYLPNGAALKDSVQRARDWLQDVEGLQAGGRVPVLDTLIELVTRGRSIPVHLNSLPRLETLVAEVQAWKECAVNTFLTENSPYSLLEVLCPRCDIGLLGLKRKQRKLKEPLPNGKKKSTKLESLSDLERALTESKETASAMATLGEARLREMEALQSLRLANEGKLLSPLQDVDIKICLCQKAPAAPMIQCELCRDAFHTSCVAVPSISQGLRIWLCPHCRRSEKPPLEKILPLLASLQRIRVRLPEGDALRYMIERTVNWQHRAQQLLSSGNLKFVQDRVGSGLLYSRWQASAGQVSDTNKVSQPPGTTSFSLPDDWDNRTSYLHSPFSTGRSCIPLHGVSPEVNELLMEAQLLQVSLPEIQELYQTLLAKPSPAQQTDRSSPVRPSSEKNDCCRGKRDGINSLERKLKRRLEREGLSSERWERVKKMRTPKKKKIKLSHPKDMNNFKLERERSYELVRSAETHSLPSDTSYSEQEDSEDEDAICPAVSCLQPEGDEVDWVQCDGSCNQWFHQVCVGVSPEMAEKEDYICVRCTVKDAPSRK
row,Structure (SMILES),outcome
1,N[C@@H]1CONC1=O,inactive
2,N=c1nc(N2CCCCC2)cc(N)n1O,inactive
3,Clc1cccc(Cl)c1NC1=NCCN1,inactive
4,CC(C)C[C@H](NC(=O)[C@@H](O)[C@H](N)Cc1ccccc1)C(=O)O,inactive
5,Cc1oncc1C(=O)Nc1ccc(C(F)(F)F)cc1,inactive
6,Cn1cnc([N+](=O)[O-])c1Sc1ncnc2nc[nH]c12,inactive
7,Cc1ccccc1C(OCCN(C)C)c1ccccc1 (stereo unspecified),inactive
8,CNC[C@H](O)c1cccc(O)c1,inactive
9,CC(C)(C)NCC(O)c1ccc(O)c(CO)c1 (stereo unspecified),inactive
10,C[C@]12CCC(=O)C=C1CC[C@@H]1[C@@H]2[C@@H](O)C[C@@]2(C)[C@H]1CC[C@]2(O)C(=O)CO,inactive
11,NC(=O)c1cnccn1,inactive
12,Nc1nc2c(ncn2COCCO)c(=O)[nH]1,inactive
13,Cc1cccc(-c2[nH]c(C(C)(C)C)nc2-c2ccc3nccnc3c2)n1,inactive
14,NS(=O)(=O)c1cc2c(cc1Cl)NC=NS2(=O)=O,inactive
15,CC(C)(Sc1ccc(CCN(CCCCC2CCCCC2)C(=O)NC2CCCCC2)cc1)C(=O)O,inactive
16,Nc1nc2ccc(OC(F)(F)F)cc2s1,inactive
17,CCOC(=O)C1=C[C@]2(CC)CCCN3CCc4c(n1c1ccccc41)[C@@H]32,inactive
18,O=C1CCc2cc(OCCCCc3nnnn3C3CCCCC3)ccc2N1,inactive
19,CC(C[N+](C)(C)C)OC(N)=O (stereo unspecified),inactive
20,OC(CCN1CCCCC1)(c1ccccc1)C1CC2C=CC1C2 (stereo unspecified),inactive
21,O=NN(CCCl)C(=O)NCCCl,inactive
22,O=C(Nc1nc2ccccc2n1CCN1CCOCC1)c1cccc([N+](=O)[O-])c1,inactive
